# Measurements taken from PubChem BioAssay (Tox21).
# Inconclusive results are not listed. Calls of active or inactive are those of the source. Unless noted, the call rests on the fitted dose curve.
# Biological target: Nuclear receptor ROR-gamma (Homo sapiens) (UniProt P51449)
# Experiment: qHTS assay to identify small molecule antagonists of the retinoid-related orphan receptor gamma (ROR-gamma) signaling pathway (AID 1159521; active means well fitted inhibition curve with a large enough effect in the repeat runs; further: nearly all actives have a fitted effect of over 50% in size; further: potency means the concentration at half of the fitted maximal effect;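 on activity change, negative = inhibition: CHO cells with doxycycline inducible ROR-gamma driving an RORE luciferase reporter; top concentration of the series differs between compounds; on the % scale 0 is the no-effect control and ±100 the full control effect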)
# Conditions: Tet-on RORgamma CHO cells, RORE-luciferase, 16 h; series mostly up to 92.4 µM; activity change, negative = inhibition: at the top concentration
# Method in brief: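 CHO Tet-on RORγ, RORE-luc reporter. Cpd 2 h pre-incubation, then dox hyclate 1 uM final, 16 h, 37 C/5% CO2. ONE-Glo luminescence; decrease = antagonist.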
SMILES,"activity change, negative = inhibition",Potency
Cc1cn([C@H]2C[C@H](F)[C@@H](CO)O2)c(=O)[nH]c1=O,7.14% [at 42.5 µM] (inactive),
COc1cc(NC(C)CCCN)c2ncccc2c1 (stereo not given),16.5% [at 42.5 µM] (inactive),
CN1CCCN(C(c2ccccc2)c2ccc(Cl)cc2)CC1 (stereo not given),,26.6 µM (active)
COc1cc(S(=O)(=O)Nc2ccccc2)c(OC)cc1N,3.87% (inactive),
CC(C)(C)S,-7.72% (inactive),
NC(=O)CCCCC(N)=O,0.377% (inactive),
CCN(CC)CC(=O)Nc1c(C)cccc1C(=O)OC,-6.21% [at 42.5 µM] (inactive),
Cc1cccc2sc(N)nc12,29.3% (inactive),
CC(O)Cn1cnc2c1c(=O)n(C)c(=O)n2C (stereo not given),34.2% [at 42.5 µM] (inactive),
O=C(O)CN1C(=O)c2cccc3cccc(c23)C1=O,20.1% [at 42.5 µM] (inactive),
O=C1NC(=O)c2cccc3cccc1c23,52.2% (inactive),
CCCc1nc2c(C)cc(-c3nc4ccccc4n3C)cc2n1Cc1ccc(-c2ccccc2C(=O)O)cc1,-29.9% [at 42.5 µM] (inactive),
FC(F)(F)C(F)(F)C(F)(F)C(F)(F)CCI,15.5% [at 42.5 µM] (inactive),
COc1ccc2nc(S(=O)Cc3ncc(C)c(OC)c3C)[nH]c2c1 (stereo not given),,inactive
COC(=O)CC(C(C)=O)C(=O)OC (stereo not given),2.3% (inactive),
CC1CCC(C(C)CS)CC1S (stereo not given),34.1% (inactive),
CCCCCCCC(=O)OCCCCCC,32.2% (inactive),
COc1ccc(C)cc1,64.6% (inactive),
Nc1ccn([C@H]2CS[C@@H](CO)O2)c(=O)n1,-1.43% (inactive),
Cc1cc(CCC(=O)OCCOCCOCCOC(=O)CCc2cc(C)c(O)c(C(C)(C)C)c2)cc(C(C)(C)C)c1O,-17.3% (inactive),
CC(C)C(=O)OCCOc1ccccc1,-5.59% (inactive),
c1ccc(CCCc2ccncc2)cc1,0.0144% (inactive),
Nc1ccc(NC(=O)c2ccc(N)cc2)cc1,121% (inactive),
CC[C@@H](CO)NCCN[C@@H](CC)CO,19.8% [at 42.5 µM] (inactive),
O=C(c1ccccc1)c1ccc(O)cc1,74.8% (inactive),
CCN(Cc1cccc(S(=O)(=O)O)c1)c1ccc(C(=C2C=CC(=[N+](CC)Cc3cccc(S(=O)(=O)O)c3)C=C2)c2ccc(O)cc2S(=O)(=O)[O-])cc1,,14.8 µM (active)
Nc1ccc(N=Nc2ccc(N)cc2)cc1,109% [at 42.5 µM] (inactive),
CNc1c2c(nn1C)CCCC2,3.6% [at 42.5 µM] (inactive),

# System: not listed separately
# Experiment: qHTS assay to identify small molecule agonists of the AP-1 signaling pathway - cell viability counter screen (AID 1159525); further: nearly all actives have a fitted effect of over 55% in size; further: potency means the concentration at half of the fitted maximal effect
# Conditions: ME-180 AP-1-bla cells viability, ATP luminescence, 5 h; series mostly up to 76.8 µM; viability change, negative = cytotoxic: at the top concentration
# Method in brief: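 Intracellular ATP by Cell Titer Glo luminescence (30 min, RT) in the same ME-180 AP-1-bla wells after the 5 h compound exposure at 37 °C. Normalised to tetra n-octyl ammonium bromide and DMSO controls.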
SMILES,"viability change, negative = cytotoxic",Potency
Cc1cn([C@H]2C[C@H](F)[C@@H](CO)O2)c(=O)[nH]c1=O,7.12% [at 35.3 µM] (inactive),
COc1cc(NC(C)CCCN)c2ncccc2c1 (stereo not given),-1.73% [at 35.3 µM] (inactive),
CN1CCCN(C(c2ccccc2)c2ccc(Cl)cc2)CC1 (stereo not given),-12.2% [at 35.3 µM] (inactive),
COc1cc(S(=O)(=O)Nc2ccccc2)c(OC)cc1N,3.04% (inactive),
CC(C)(C)S,-1.4% (inactive),
COc1ccc(/C=C/C(=O)c2ccc(OC)cc2OC)cc1,10.1% [at 35.3 µM] (inactive),
NC(=O)CCCCC(N)=O,0.0383% (inactive),
CCNc1nc(N)nc(Cl)n1,4.09% (inactive),
CN(C)CC/C=C1\c2ccccc2Sc2ccc(Cl)cc21,-19.5% [at 35.3 µM] (inactive),
CCN(CC)CC(=O)Nc1c(C)cccc1C(=O)OC,1.04% [at 35.3 µM] (inactive),
Cc1cccc2sc(N)nc12,-21.2% (inactive),
CC(O)Cn1cnc2c1c(=O)n(C)c(=O)n2C (stereo not given),-5.29% [at 35.3 µM] (inactive),
O=C(O)CN1C(=O)c2cccc3cccc(c23)C1=O,2.4% [at 35.3 µM] (inactive),
O=C1NC(=O)c2cccc3cccc1c23,-7.03% (inactive),
CCCc1nc2c(C)cc(-c3nc4ccccc4n3C)cc2n1Cc1ccc(-c2ccccc2C(=O)O)cc1,4.38% [at 35.3 µM] (inactive),
FC(F)(F)C(F)(F)C(F)(F)C(F)(F)CCI,2.98% [at 35.3 µM] (inactive),
CCN(CC)C(=O)/C(C#N)=C/c1cc(O)c(O)c([N+](=O)[O-])c1,0.987% [at 35.3 µM] (inactive),
COc1ccc2nc(S(=O)Cc3ncc(C)c(OC)c3C)[nH]c2c1 (stereo not given),,inactive
CNS(=O)(=O)c1cc(C(=O)N2CCC(CCN3C4CCC3CC(n3c(C)nc5ccccc53)C4)(c3cccc(F)c3)CC2)c(Cl)cc1F (stereo not given),,24.5 µM (active)

SMILES,"viability change, negative = cytotoxic",Potency
COC(=O)CC(C(C)=O)C(=O)OC (stereo not given),-0.155% (inactive),
CC1CCC(C(C)CS)CC1S (stereo not given),-2.53% (inactive),
CCCCCCCC(=O)OCCCCCC,1.3% (inactive),
CC(C)CC(O)CC(C)C,0.685% (inactive),
COc1ccc(C)cc1,0.383% (inactive),
Nc1ccn([C@H]2CS[C@@H](CO)O2)c(=O)n1,7% (inactive),
Cc1cc(CCC(=O)OCCOCCOCCOC(=O)CCc2cc(C)c(O)c(C(C)(C)C)c2)cc(C(C)(C)C)c1O,0.886% (inactive),
COc1ccc(-n2nc(C(F)F)cc2-c2ccc(S(C)=O)cc2)cc1 (stereo not given),-6.2% (inactive),
O=C(O)c1cc(Cl)cc(Cl)c1O,-0.89% (inactive),
CC(C)C(=O)OCCOc1ccccc1,4.73% (inactive),
COC(=O)c1sccc1S(N)(=O)=O,7.42% (inactive),
CNC1CCCN(c2c(F)cc3c(=O)c(C(=O)O)cn(C4CC4)c3c2OC)C1 (stereo not given),14.2% [at 35.3 µM] (inactive),
c1ccc(CCCc2ccncc2)cc1,0.822% (inactive),
Nc1ccc(NC(=O)c2ccc(N)cc2)cc1,-1.7% (inactive),
CC[C@@H](CO)NCCN[C@@H](CC)CO,-17% [at 35.3 µM] (inactive),
O=C(c1ccccc1)c1ccc(O)cc1,8.92% (inactive),
Nc1ccc(N=Nc2ccc(N)cc2)cc1,-1.05% [at 35.3 µM] (inactive),
CNc1c2c(nn1C)CCCC2,-2.53% [at 35.3 µM] (inactive),

# System: not listed separately
# Experiment: qHTS assay to identify small molecule agonists of the AP-1 signaling pathway (AID 1159526); further: on the % scale 0 is the no-effect control and ±100 the full control effect
# Conditions: ME-180 (cervical carcinoma) AP-1-bla reporter, beta-lactamase FRET ratio, 5 h; series mostly up to 76.8 µM; activation: at the top concentration
row,SMILES,activation
1,Cc1cn([C@H]2C[C@H](F)[C@@H](CO)O2)c(=O)[nH]c1=O,1.11% [at 35.3 µM] (inactive)
2,COc1cc(NC(C)CCCN)c2ncccc2c1 (stereo not given),24.5% [at 35.3 µM] (inactive)
3,COc1cc(S(=O)(=O)Nc2ccccc2)c(OC)cc1N,-5.28% (inactive)
4,CC(C)(C)S,-1.38% (inactive)
5,NC(=O)CCCCC(N)=O,-5.84% (inactive)
6,CCNc1nc(N)nc(Cl)n1,-3.83% (inactive)
7,CCN(CC)CC(=O)Nc1c(C)cccc1C(=O)OC,0.289% [at 35.3 µM] (inactive)
8,Cc1cccc2sc(N)nc12,4.58% (inactive)
9,CC(O)Cn1cnc2c1c(=O)n(C)c(=O)n2C (stereo not given),-1% [at 35.3 µM] (inactive)
10,O=C(O)CN1C(=O)c2cccc3cccc(c23)C1=O,-7.16% [at 35.3 µM] (inactive)
11,O=C1NC(=O)c2cccc3cccc1c23,0.567% (inactive)
12,CCCc1nc2c(C)cc(-c3nc4ccccc4n3C)cc2n1Cc1ccc(-c2ccccc2C(=O)O)cc1,-3.36% [at 35.3 µM] (inactive)
13,FC(F)(F)C(F)(F)C(F)(F)C(F)(F)CCI,-3.7% [at 35.3 µM] (inactive)
14,CCN(CC)C(=O)/C(C#N)=C/c1cc(O)c(O)c([N+](=O)[O-])c1,-0.939% [at 35.3 µM] (inactive)
15,COc1ccc2nc(S(=O)Cc3ncc(C)c(OC)c3C)[nH]c2c1 (stereo not given),0.204% [at 35.3 µM] (inactive)
16,CNS(=O)(=O)c1cc(C(=O)N2CCC(CCN3C4CCC3CC(n3c(C)nc5ccccc53)C4)(c3cccc(F)c3)CC2)c(Cl)cc1F (stereo not given),0.0432% (inactive)
17,COC(=O)CC(C(C)=O)C(=O)OC (stereo not given),-1.57% (inactive)
18,CC1CCC(C(C)CS)CC1S (stereo not given),-1.31% (inactive)

row,SMILES,activation
1,CCCCCCCC(=O)OCCCCCC,-3.07% (inactive)
2,CC(C)CC(O)CC(C)C,-10.7% (inactive)
3,COc1ccc(C)cc1,-1.89% (inactive)
4,Nc1ccn([C@H]2CS[C@@H](CO)O2)c(=O)n1,-2.77% (inactive)
5,Cc1cc(CCC(=O)OCCOCCOCCOC(=O)CCc2cc(C)c(O)c(C(C)(C)C)c2)cc(C(C)(C)C)c1O,-3.59% (inactive)
6,COc1ccc(-n2nc(C(F)F)cc2-c2ccc(S(C)=O)cc2)cc1 (stereo not given),-3.21% (inactive)
7,O=C(O)c1cc(Cl)cc(Cl)c1O,-1.75% (inactive)
8,CC(C)C(=O)OCCOc1ccccc1,-1.11% (inactive)
9,COC(=O)c1sccc1S(N)(=O)=O,-7.32% (inactive)
10,CNC1CCCN(c2c(F)cc3c(=O)c(C(=O)O)cn(C4CC4)c3c2OC)C1 (stereo not given),-1.9% [at 35.3 µM] (inactive)
11,c1ccc(CCCc2ccncc2)cc1,10.9% (inactive)
12,Nc1ccc(NC(=O)c2ccc(N)cc2)cc1,-1.3% (inactive)
13,CC[C@@H](CO)NCCN[C@@H](CC)CO,-5.55% [at 35.3 µM] (inactive)
14,O=C(c1ccccc1)c1ccc(O)cc1,-1.53% (inactive)
15,CCN(Cc1cccc(S(=O)(=O)O)c1)c1ccc(C(=C2C=CC(=[N+](CC)Cc3cccc(S(=O)(=O)O)c3)C=C2)c2ccc(O)cc2S(=O)(=O)[O-])cc1,15.6% [at 35.3 µM] (inactive)
16,Nc1ccc(N=Nc2ccc(N)cc2)cc1,-0.355% [at 35.3 µM] (inactive)
17,CNc1c2c(nn1C)CCCC2,-4.6% [at 35.3 µM] (inactive)
